Bioassay records: PubChem, National Center for Advancing Translational Sciences (NCATS)
NPC1 prom act – NPC1 promoter activation; Huh7 NPC1 promoter luciferase reporter, 24 h; Potency, µM (highest dose often 9.22 µM), for the others: at the highest dose activation, usual class: activators; hit rate 2.4% among 320,000; AID 485313; also: % of control where 0% means no effect; nearly all actives have a fitted effect of over 60% in size
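Quantitative HTS used a cell-based reporter: Huh7 cells stably bearing the NPC1 promoter upstream of luciferase were treated with compounds for 24 h, and promoter activation was read as luminescence.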
FLuc modulator – firefly luciferase modulation, counter-screen for miR-21 project | purified FLuc, Km substrates, luminescence inhibition | hit rate 6.9% among 360,000 | Potency, µM (doses to about 57.5 µM), for inactives: top-dose activity change, negative = inhibition, actives largely listed as inhibitors;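 also: plate controls were vehicle for no effect and reference inhibitor for full effect; nearly all actives have a fitted effect of over 55% in size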
Target sequence (P08659 whole entry, looked up): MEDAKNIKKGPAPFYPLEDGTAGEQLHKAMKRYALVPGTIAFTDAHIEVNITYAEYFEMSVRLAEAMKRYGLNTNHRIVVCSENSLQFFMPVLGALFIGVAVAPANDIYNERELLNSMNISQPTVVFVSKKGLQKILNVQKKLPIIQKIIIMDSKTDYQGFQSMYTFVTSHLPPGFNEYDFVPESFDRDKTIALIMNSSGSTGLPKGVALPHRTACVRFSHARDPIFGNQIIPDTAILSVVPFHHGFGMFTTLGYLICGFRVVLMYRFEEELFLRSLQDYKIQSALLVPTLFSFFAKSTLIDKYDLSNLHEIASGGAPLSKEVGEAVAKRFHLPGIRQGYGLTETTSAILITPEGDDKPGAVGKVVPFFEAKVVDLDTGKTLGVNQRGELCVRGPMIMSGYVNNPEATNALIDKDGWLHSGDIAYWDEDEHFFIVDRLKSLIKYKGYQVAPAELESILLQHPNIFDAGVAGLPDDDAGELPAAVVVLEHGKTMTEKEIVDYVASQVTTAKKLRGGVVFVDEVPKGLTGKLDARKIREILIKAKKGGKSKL
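Purified P. pyralis luciferase (10nM final) with 10uM D-luciferin and 10uM ATP (Km levels) in 50mM Tris acetate pH 7.5, 10mM Mg acetate, 0.01% Tween-20, 0.05% BSA; qHTS 6-point titration, ~60 µM downward; luminescence read.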
ELG1 genotoxic – genotoxicity induction in ELG1-luciferase HEK293T cells; hit rate 1.3% among 330,000; HEK293T ELG1-luciferase reporter, luminescence, 16 h; Potency, µM (top dose mostly 46 µM), inactives show at the highest dose activity change, positive = activation, actives largely listed as activators; AID 504466; also: % of control where 0% means no effect; nearly all actives have a fitted effect of over 60% in size
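Reporter readout depends on ELG1 protein level, which increases with genetic stress. After 16 hr compound exposure at 37 °C, luciferase activity was quantified using ONE-Glo.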
SMN2 splice up – enhancers of SMN2 splice variant expression. HEK293 SMN2-luciferase splicing reporter, luminescence, 30-36 h. Potency, µM (top dose mostly 46.1 µM), without a hit: at the top dose activity change, positive = activation, most hits filed as activators. hit rate 2.8% among 210,000. AID 1458; also: % of control where 0% means no effect; nearly all actives have a fitted effect of over 55% in size
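HEK293 cells carry an SMN2 […]–luciferase reporter in which exon 7 inclusion puts luciferase in frame. Cells were plated 10-12 h before compound addition, then incubated 30-36 h at 37C. ONE-Glo luminescence was read; sodium butyrate at 4.5 mM final served as control.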
ELG1 DNA repair – ELG1-dependent DNA repair inhibition | hit rate 2.3% among 330,000 | AID 504467 | Potency, µM (top dose mostly 46.1 µM), without a hit: at the highest dose activity change, negative = inhibition, hits mostly inhibitors | HEK293T ELG1-luciferase reporter, luminescence, 16 h; DNA damage induced by 5-fluorouridine; also: % is scaled to controls: 0 for no effect and ±100 for the full control effect; nearly all actives have a fitted effect of over 55% in size
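Cells (2,000 per well) received 5-fluorouridine plus test compound or DMSO and were incubated 16 hr at 37 °C, 5% CO2. Luciferase activity was read by luminescence 30 min after ONE-Glo addition; signal suppression marked inhibition of damage-induced ELG1 function.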
Rab9 promoter act – activates the Rab9 promoter | Huh7 Rab9 promoter-luciferase reporter, luminescence, 24 h | hit rate 2.8% among 320,000 | Potency, µM (highest dose often 9.22 µM), inactives show at the highest dose activation, negative = inhibition, usual class: activators; also: % of control where 0% means no effect; nearly all actives have a fitted effect of over 60% in size
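Luminescence read-out: Huh7 cells stably expressing Rab9-luciferase, treated 24 h with compound at 37 °C, then lysed with luciferase reagent for 10 min at ambient before reading.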
* hit, by the source's call; [ ] = remark or other dose. In the library only some 9.4% were active in any assay of this set; here they are far more common. Calls follow the shape of the dose curve; as a rule, active = well fitted curve in the direction sought with a large enough effect; inconclusive = small, poorly fitted or top-dose-only effect, or another doubt; inactive = no such curve, though single readings can be large; an effect the other way counts as inactive or inconclusive. Potency is read from the fitted curve at half-maximal effect.

Screening N#C/C(=C\c1ccc(Cl)cc1)c1nc(-c2cc3ccccc3oc2=O)cs1 returned FLuc modulator 0.2% and SMN2 splice up -1.9%.
`Cn1cc([N+](=O)[O-])c(C(=O)Nc2cc(Oc3cccnc3)cc([N+](=O)[O-])c2)n1` gave NPC1 prom act -1.0%, FLuc modulator 1.9%, ELG1 genotoxic -4.1%, SMN2 splice up -44.9%, ELG1 DNA repair 3.16µM* and Rab9 promoter act -3.2%.
`CCC(=O)N1CCc2cc(CNC(=O)c3ccc(OC)cc3)ccc21` gave FLuc modulator -12.9%.
O=C1NCCC/C1=N/Nc1ccc(F)cc1 was read as NPC1 prom act -1.1%, FLuc modulator -4.9%, ELG1 genotoxic inconclusive, SMN2 splice up 8.3%, ELG1 DNA repair 26.5% and Rab9 promoter act -1.4%.
Screening N#C/C(=C\c1ccc(-c2ccc(Cl)c(C(=O)O)c2)o1)c1nc2ccccc2[nH]1 returned NPC1 prom act 7.5%, FLuc modulator 6.01µM*, SMN2 splice up 2.2% and Rab9 promoter act 15.2%.
Screening Cc1cc(-c2ccccc2)nc(N/N=C/c2cccnc2)n1 returned NPC1 prom act 4.8%, FLuc modulator 12µM*, ELG1 genotoxic -1.9%, ELG1 DNA repair -21.4% and Rab9 promoter act 1.3%.
`CC1=NN(c2nc(-c3ccc(Cl)cc3)cs2)C(=O)C1` gave NPC1 prom act 6.9%, FLuc modulator 15.1µM*, ELG1 genotoxic -6.3%, SMN2 splice up -2.1%, ELG1 DNA repair 0.0% and Rab9 promoter act -4.9%.
Screening Cc1cccc(N2CCN(S(=O)(=O)c3nnc(NC(=O)c4ccc(Cl)cc4)s3)CC2)c1 returned FLuc modulator -2.1%.
`COC(=O)Cn1c(=NC(=O)c2ccc(Cl)s2)sc2cc(C)ccc21` gave NPC1 prom act inconclusive, FLuc modulator 0.135µM*, ELG1 genotoxic inconclusive, SMN2 splice up 3.98µM*, ELG1 DNA repair inconclusive and Rab9 promoter act inconclusive.
Screening Clc1ccc(CSc2ccc(-c3ccccn3)nn2)cc1 returned NPC1 prom act inconclusive, FLuc modulator inconclusive, ELG1 genotoxic 23.1µM*, SMN2 splice up -42.1%, ELG1 DNA repair inconclusive and Rab9 promoter act inconclusive.
For C/C(CC/C(C)=N/O)=N/O the results were SMN2 splice up -10.3%[9.22 µM].
Cc1cc(N)c(-n2cc3c(=O)n(C)c(=O)n(C)c3c2)cc1C was read as NPC1 prom act 16.2%, FLuc modulator 16.9µM*, ELG1 genotoxic inconclusive, SMN2 splice up inconclusive, ELG1 DNA repair inconclusive and Rab9 promoter act inconclusive.
COc1ccccc1CNC(=O)CN1N=C(c2ccccc2)CCC1=O was read as FLuc modulator 1.1%.
For CC1(C)Cc2nc3scc(NC(=O)c4ccccc4)c3cc2CO1 the results were NPC1 prom act -3.5%, FLuc modulator 10.7µM*, ELG1 genotoxic 1.6%, ELG1 DNA repair -4.9% and Rab9 promoter act 0.2%.
For O=C(Oc1ccc(/C=N/NC(=O)c2ccccc2F)cc1)c1ccccc1 the results were NPC1 prom act 13.4%, FLuc modulator -2.3%, ELG1 genotoxic inconclusive, ELG1 DNA repair inconclusive and Rab9 promoter act 23.9%.
For Nc1c(Cl)ncnc1N/N=C/c1cccc(O)c1 the results were NPC1 prom act 4.9%, FLuc modulator 16.9µM*, ELG1 genotoxic 2.2%, ELG1 DNA repair inconclusive and Rab9 promoter act -3.5%.
O=C(NCCc1ccc(Cl)cc1)c1cnccn1 was read as NPC1 prom act 16.4%, FLuc modulator -17.9%, ELG1 genotoxic 16.1%, ELG1 DNA repair inconclusive and Rab9 promoter act 24.7%.
